Assay outcomes deposited in PubChem BioAssay by National Center for Advancing Translational Sciences (NCATS).
Cruzain Triton = blocks cruzain activity in presence of Triton detergent. Potency, µM, for the others: max response, negative = inhibition, actives largely listed as inhibitors. purified cruzain, Z-FR-AMC fluorescence, 0.01% Triton. P25779. 200,000 tested, 0.43% active;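 further: plate controls were neutral wells for no effect and buffer without enzyme for full effect; nearly all actives have a fitted effect of over 40% in size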
Target sequence (P25779 123-467 limits assumed): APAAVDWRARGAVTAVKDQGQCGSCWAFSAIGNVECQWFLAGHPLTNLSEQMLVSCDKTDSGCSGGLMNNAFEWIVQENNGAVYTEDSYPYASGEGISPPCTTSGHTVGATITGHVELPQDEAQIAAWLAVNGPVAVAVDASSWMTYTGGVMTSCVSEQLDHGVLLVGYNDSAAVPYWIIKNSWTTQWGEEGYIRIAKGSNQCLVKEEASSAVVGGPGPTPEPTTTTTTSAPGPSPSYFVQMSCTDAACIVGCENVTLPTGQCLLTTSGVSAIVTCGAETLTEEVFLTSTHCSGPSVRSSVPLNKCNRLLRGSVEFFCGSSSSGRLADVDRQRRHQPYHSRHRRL
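Detergent-containing arm of a paired screen for aggregation-based inhibition: 0.01% Triton X-100 present. Cruzain at 1.5 nM cleaved 2 uM Z-FR-AMC at pH 5.5 with 5 mM DTT; AMC fluorescence gain over 60 s measured activity.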
Cruzain noTriton = inhibitors of Trypanosoma cruzi cruzain without detergent; Potency, µM, inactives show max response, negative = inhibition, actives largely listed as inhibitors; P25779; purified cruzain, Z-FR-AMC fluorescence, no detergent; 200,000 tested, 2.3% active;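 further: plate controls were enzyme without inhibitor for no effect and buffer without enzyme for full effect; nearly all actives have a fitted effect of over 40% in size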
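Purified cruzain at 1.5 nM, pre-incubated 15 min with compound at room temperature in 100 mM sodium acetate pH 5.5, 5 mM DTT, 0.00005% Triton X-100. Reaction started with 2 uM Z-FR-AMC; AMC fluorescence increase over 60 s gives rate.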
Starred values were filed as active, the others as inactive; ? = inconclusive; ! = not confirmed by another sample. Only some compounds are listed: those with a hit (about 2.5% of all), similar ones and a draw of the others. The call rests on the fitted dose curve; in most records, active means well fitted curve in the direction sought with a large enough effect; inconclusive means small, poorly fitted or top-dose-only effect, or another doubt; inactive means no such curve, though single readings can be large; an effect the other way counts as inactive or inconclusive. Potency means the concentration at half of the fitted maximal effect.

SMILES	Cruzain Triton	Cruzain noTriton
COc1cc2c(cc1NC(=O)C(C)N1CCN(S(=O)(=O)c3ccccc3[N+](=O)[O-])CC1)oc1ccccc12 (centres undefined)	3%	0.79µM*
COc1ccc(Cl)cc1NC(=O)CSC1=Nc2ccccc2C2=NC(CC(=O)NCc3cccs3)C(=O)N12 (centres undefined)	-12%	4%
O=C(NC1CCCC1)c1ccc2nc[nH]c2c1	1%	-5%
O=C(/C=C/Nc1ccc(S(=O)(=O)Nc2ncccn2)cc1)c1ccc(Cl)c(Cl)c1	-5%	32µM*
Cc1cccc(C)c1NC(=O)Cn1c(=O)n(CCC(=O)NCc2ccc3c(c2)OCO3)c(=O)c2sccc21	-3%	-15%
Cc1cc(C)cc(N2Cc3ccccc3C2)c1	1%	13µM*
O=C(C/C=N/OCc1c(Cl)cccc1Cl)c1cnc(-c2ccccc2)s1	1%	13µM*
O=C(Cn1c2c(sc1=O)C1c3ccccc3OCC1CS2)Nc1ccc(Cl)c(Cl)c1 (centres undefined)	-2%	6.3µM*
Cc1oc2ncnc(N3CCOCC3)c2c1C(=O)N1CCN(c2cccc(C(F)(F)F)c2)CC1	-3%	?
Cc1occc1C(=O)N=Nc1c(O)n(C)c2ccccc12	-5%	-8%
Cc1ccccc1Nc1nc(-c2sc(NC(=O)c3ccccc3)nc2C)cs1	-5%	13µM*
O=C(Nc1nnc(CSCc2ccc(F)cc2)s1)c1ccc([N+](=O)[O-])cc1	-4%	25µM*
Cc1[nH]c2ccccc2c1/C=C/c1nc2ccccc2c(=O)n1-c1ccc([N+](=O)[O-])cc1	1%	25µM*
CCCCN1C(=O)/C(=C/C=C2\N(C)c3ccccc3C2(C)C)SC1=S	-2%	32µM*
Cc1ccc(NS(=O)(=O)c2ccc3nc(-c4ccccc4)[nH]c3c2)c(Cl)c1	-8%	11%
COc1cc(OC)cc(C(=O)Oc2ccc(/C=N/Nc3nc4ccccc4s3)cc2OC)c1	-7%	13µM*
COc1ccc(NC(=O)Cn2c(=O)n(Cc3ccccc3)c(=O)c3sc4ccccc4c32)cc1	1%	-2%
COc1ccc(CNc2ncnc3ccc(-c4ccc(C(=O)N(C)C)cc4)cc23)c(OC)c1	1%	5%
COc1cc2c(cc1NC(=O)CSc1ccccc1)oc1ccccc12	-8%	-3%
Cn1c(=O)c2cc(S(=O)(=O)NC(Cc3ccccc3)C(=O)NCc3ccco3)ccc2n(C)c1=O (centres undefined)	20µM*	16µM*
O=C1CCNc2ccc(-c3ccccc3)cc21	-5%	20µM*
Cc1ccccc1C(=O)NC(CC(C)C)C(=O)OCc1cc(=O)n2cc(Br)ccc2n1 (centres undefined)	14µM*	16µM*
CC1CCC(NC(=O)c2ccc(CS(=O)(=O)c3ccc(Cl)cc3)o2)CC1 (centres undefined)	-5%	13%
O=C(/C=C/c1ccc(Cl)cc1Cl)c1nc2ccccc2[nH]1	4%	7.9µM*
CCOC(=O)c1c(NC(=O)C2=C(C)NC(=S)NC2c2ccc(F)cc2F)sc(C)c1C (centres undefined)	-4%	?
SMILES	Cruzain Triton	Cruzain noTriton
COc1ccc(-c2[nH]nc3c2C(c2ccccc2OC(=O)N2CCOCC2)C(C#N)=C(N)O3)cc1 (centres undefined)	1%	?
CCc1ccc(NC(=O)Cn2nc(C(F)(F)F)c3c2CCC3)cc1	-3%	-18%
Cc1ccccc1NC(=O)C1CCN(C(=O)c2cnn(-c3ccccc3)c2-n2cccc2)CC1	-3%	?
Cc1cc(Cl)ccc1OCC(=O)O	4%	6%
Cc1cc(-n2c(SCC(=O)NCc3ccccc3)nc3ccsc3c2=O)ccc1Cl	-1%	0%
O=C(NCc1ccco1)c1ccc2c(c1)N(Cc1c(F)cccc1Cl)C(=O)c1ccccc1S2	-3%	?
Cc1sc2ncn(CC(=O)N3CCN(c4ccc(F)cc4)CC3)c(=O)c2c1S(=O)(=O)N1CCCCC1	-3%	12%
COc1ccccc1N1CCN(S(=O)(=O)c2ccc(F)c(C(=O)Nc3ccc(Cl)cc3C(F)(F)F)c2)CC1	0%	?
O=C(Nc1cnn(Cc2ccc(Cl)cc2Cl)c1)c1noc2c1CCc1ccccc1-2	-6%	7.9µM*
Cc1ccc(O)c(C=Nc2ccc3[nH]ncc3c2)c1	?	7%
CCOc1ccc(-c2cc(NC(=O)Nc3ccc(Cl)cc3)c(C(=O)OC)s2)cc1	-1%	-6%
O=C(Cn1c(SCc2cccc(F)c2)nc2ccncc21)Nc1ccc(Cl)cc1F	-20%	7%
c1ccc2c(c1)[nH]c1ccccc12	-6%	0%
CC1=C(C(N)=O)C(c2cccc(C)c2)n2nc(-c3ccc(Cl)cc3)nc2N1 (centres undefined)	-3%	-4%
COc1cc(/C=C2/N=C(C3CCCCC3)OC2=O)cc(OC)c1OC	2.5µM*	2.5µM*
Cc1ccccc1NC(=S)NC(=O)c1cc(-c2ccccc2)nc2ccccc12	0%	?
Cn1cc(S(=O)(=O)N2CCOCC2)cc1C(=O)Nc1ccc(Cl)c(C(F)(F)F)c1	-4%	3%
CCOc1ccc(Nc2sc(C(=O)c3cccc(OC)c3)c(N)c2S(=O)(=O)c2ccccc2)cc1	-2%	13µM*
COc1cc(Nc2nc(SCc3ccccc3F)nc3ccccc23)cc(OC)c1	1%	25%
Cc1ccccc1Cn1c(CN2CCC(C(=O)NCc3cccnc3)CC2)cc2ccccc21	-1%	15%
COc1ccccc1-c1nccc(NCc2cccs2)n1	3%	?
CC(C)Sc1nc(SCC(=O)NCc2ccco2)c2c3c(sc2n1)COC(C)(C)C3	25µM*	25µM*
Oc1c(I)cc(Cl)c2cccnc12	2%	13µM*!
CC(=O)Nc1ccc(S(=O)(=O)NNC(=O)c2cc3c4ccccc4n(C)c3s2)cc1	22µM*	-20%
CC(=O)Nc1cccc(NC(=O)CSc2ccc(C(F)(F)F)cc2[N+](=O)[O-])c1	-1%	1%
SMILES	Cruzain Triton	Cruzain noTriton
O=C(O)CCC(=O)Nc1nc(-c2ccccc2)cs1	2%	-10%
O=C(COc1ccc(Br)cc1)Nc1ccc(-c2nnc(-c3ccco3)o2)cc1	5%	10µM*
CCOC(=O)c1c(NC(=O)c2cc3nc(-c4ccc(Br)cc4)cc(C(F)(F)F)n3n2)sc(C(C)=O)c1C	3%	-8%
COc1ccc(-c2ccc(C#N)c(OC(=O)c3c(Cl)cccc3Cl)n2)cc1	28µM*	?
CN1/C(=C\C(=O)Nc2ccc(Cl)cc2)C(C)(C)c2ccccc21	-9%	-2%
Cc1cccc(NC(=O)CSc2nnc(NC(=O)c3ccc(S(=O)(=O)N4CCOCC4)cc3)s2)c1C	-1%	-11%
COc1cccc(NC(=O)CSc2nc3ccccc3cc2Cc2ccccc2)c1	1%	?
CCOC(=O)c1cnc2cc(-c3ccc(Cl)cc3)nn2c1-c1ccccc1	-2%	7%
COc1cccc(/C=N/N2C(=O)CSC2=S)c1O	?	-28%
NC(=Nc1ccccc1)NC(=O)c1nc(Cl)c(N)nc1N	-12%	?
CCOC(=O)COc1ccccc1-c1ccno1	?	25µM*
CC(/C=C1\SC(=O)N(CC(=O)Nc2cccc(O)c2)C1=O)=C\c1ccccc1	-4%	8%
COC(=O)c1ccccc1NS(=O)(=O)c1cc2c3c(c1)CC(=O)N3CCC2	-1%	19%
OC[C@@H]1[C@@H](c2ccccc2)C(c2ccc(F)cc2)=NN1c1ccccc1	-10%	?
